Assay results taken from PubChem BioAssay (NCATS).
Records with an inconclusive call do not appear. Calls of active or inactive are those of the source. The call rests on the fitted dose curve; in most records, active means well fitted curve in the direction sought with a large enough effect; inconclusive means small, poorly fitted or top-dose-only effect, or another doubt; inactive means no such curve, though single readings can be large; an effect the other way counts as inactive or inconclusive.

Columns and labels:
[1] = target: Cellular tumor antigen p53 (Homo sapiens) (UniProt P04637); experiment: Primary qHTS for small molecule compounds that upregulate eGFP-tagged delta133p53alpha (in N-terminal) cells. (AID 2060322); settings: NCI-H358 eGFP-delta133p53alpha fluorescence, 24 h; activation: active compounds read high;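 further: cells pre-induced with doxycycline then dosed without doxycycline; series mostly up to about 56 µM; 0% = DMSO vehicle and 100% = reference activator; nearly all actives have a fitted effect of over 75% in size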
Procedure, shortened: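 NCI-H358 cells pre-induced 24 h with 10 ng/ml doxycycline for eGFP-delta133p53alpha, plated dox-free and exposed 24 h at 37C to titrated compounds. Fixed, Hoechst-stained; gated GFP peak intensity by laser scanning cytometry, normalized to DMSO (0%) and 57.5 uM 5-azacytidine (100%).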

[2] = target: Aldehyde dehydrogenase, mitochondrial (Homo sapiens) (UniProt P05091); experiment: qHTS for Inhibitors of the Aldehyde Dehydrogenase Family (ALDH2) Primary screen (AID 2061308);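 further: plate controls were vehicle for no effect and reference inhibitor for full effect; nearly all actives have a fitted effect of over 55% in size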
[3] = target: Retinaldehyde dehydrogenase 3 (Homo sapiens) (UniProt P47895); experiment: qHTS for Inhibitors of the Aldehyde Dehydrogenase Family (ALDH1A3) Primary screen (AID 2061315);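 further: plate controls were DMSO vehicle for no effect and reference inhibitor for full effect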
[4] = target: Aldehyde dehydrogenase 1A1 (Homo sapiens) (UniProt P00352); experiment: qHTS for Inhibitors of the Aldehyde Dehydrogenase Family (ALDH1A1) Confirmatory screens (AID 2061316); further: nearly all actives have a fitted effect of over 65% in size

Cellular tumor antigen p53 (Homo sapiens), sequence (P04637 whole entry, looked up): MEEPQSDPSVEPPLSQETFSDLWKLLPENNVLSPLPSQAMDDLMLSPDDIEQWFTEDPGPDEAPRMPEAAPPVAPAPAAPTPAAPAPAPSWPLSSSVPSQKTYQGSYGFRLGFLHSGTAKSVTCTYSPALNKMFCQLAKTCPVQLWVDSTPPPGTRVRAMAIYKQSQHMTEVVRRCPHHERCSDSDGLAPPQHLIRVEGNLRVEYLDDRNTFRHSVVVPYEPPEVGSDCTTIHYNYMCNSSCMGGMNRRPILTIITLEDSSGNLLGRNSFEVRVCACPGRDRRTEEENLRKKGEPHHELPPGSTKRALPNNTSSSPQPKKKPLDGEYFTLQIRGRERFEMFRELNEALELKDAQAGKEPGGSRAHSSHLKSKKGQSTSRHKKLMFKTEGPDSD

C=CC(C)(C)c1[nH]c2ccccc2c1C[C@@H]1NC(=O)[C@H](Cc2c[nH]c3ccccc23)NC1=O
inactive: activation [1] 6.25% | Potency [2] | Potency [3]

COc1c(C)c(OCC(O)C(C)(C)O)cc2c1COC2=O (stereo not drawn)
inactive: activation [1] 5.34% | Potency [2] | Potency [3]

N#Cc1cccc(-c2nc(-c3cccnc3)no2)c1
inactive: activation [1] -3.34% | Potency [2] | Potency [3]

C/C=C(\C)C(=O)OCC1OC(OCC2OC(OC3(CO)OC(CO)C(O)C3O)C(O)C(O)C2O)C(O)C(O)C1O (stereo not drawn)
inactive: activation [1] -9.16% | Potency [2] | Potency [3]

C=C1CC[C@@H]2[C@@](C)(CO[C@@H]3O[C@H](CO)C(O)[C@H](O)C3O)[C@H](O)CC[C@@]2(C)[C@@H]1CC/C(C)=C/CO (stereo partly drawn)
inactive: activation [1] -5.36% | Potency [2] | Potency [3]

C=CC(C)(C)O[C@@H]1O[C@H](CO[C@@H]2OC[C@](O)(CO)[C@H]2O)[C@@H](O)[C@H](O)[C@H]1O
inactive: activation [1] -18.3% | Potency [2] | Potency [3]

CC(=O)OCC(=O)O[C@@H]1[C@H]2[C@@H](OC(=O)c3ccccc3)[C@@H](C)C[C@]2(O)[C@H](OC(C)=O)C2(C)[C@H]3CC(C)(C)C(=O)[C@@H]3CC1(OC(C)=O)[C@@H]2OC(C)=O (stereo partly drawn)
inactive: activation [1] -11.6% | Potency [2] | Potency [3]

CC(=O)c1c(O)cc(O[C@@H]2O[C@H](CO)[C@@H](O)[C@H](O)[C@H]2O)cc1O
inactive: activation [1] -8.04% | Potency [2] | Potency [3] | Potency [4]

O=C(/C=C/c1ccc(O)cc1)O[C@H]1[C@H](OC2CCCCC2O)O[C@H](CO)[C@@H](O)[C@@H]1O (stereo partly drawn)
inactive: activation [1] -11.5% | Potency [2] | Potency [3]
